PubChem BioAssay (NCI)
About 83,000 compounds went through this panel and 20% of them were active in at least one assay; those are over-represented in the sample as a whole.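 Cells were grown in 96-well plates and exposed to the test compound at a single concentration for 48 hours; results are reported as percent growth, with values below 10 considered active.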 Calls of active or inactive are those of the source.

What was measured:
Test in all cases: NCI-60 one-dose screen, 48 h (100 = growth as untreated, 0 = no growth, -100 = all killed)
Conditions in all cases: 10 µM unless noted
K-562 leukemia = tested on: K-562 leukemia
MALME-3M melanoma = tested on: MALME-3M melanoma
MDA-MB-231 breast = tested on: MDA-MB-231 breast
RXF 393 renal = tested on: RXF 393 renal
SF-268 CNS = tested on: SF-268 CNS
SF-539 CNS = tested on: SF-539 CNS
UACC-257 melanoma = tested on: UACC-257 melanoma
M14 melanoma = tested on: M14 melanoma
HCT-15 colon = tested on: HCT-15 colon

Measured: growth

N#CCCN(CCO)c1ccccc1
inactive: K-562 leukemia 98.3% | MALME-3M melanoma 96.8% | MDA-MB-231 breast 106% | RXF 393 renal 105% | SF-268 CNS 111% | SF-539 CNS 104% | UACC-257 melanoma 99.8% | M14 melanoma 102% | HCT-15 colon 102%

O=C(c1ccccc1)c1ccco1
inactive: K-562 leukemia 102% | MALME-3M melanoma 108% | MDA-MB-231 breast 93.6% | RXF 393 renal 131% | SF-268 CNS 98.5% | SF-539 CNS 92.5% | UACC-257 melanoma 89.3% | M14 melanoma 98.7% | HCT-15 colon 104%

Cc1ccc(C(=O)Nc2ccc(Cl)cc2C(=O)NCc2ccccc2)cc1
inactive: K-562 leukemia 30% | MALME-3M melanoma 88.9% | MDA-MB-231 breast 95.8% | RXF 393 renal 87.4% | SF-268 CNS 94.2% | SF-539 CNS 82.3% | UACC-257 melanoma 85.2% | M14 melanoma 74.9% | HCT-15 colon 57.4%

Cc1c(C(N)=O)sc2ncn(Cc3ccccc3)c(=O)c12
inactive: K-562 leukemia 97.1% | MALME-3M melanoma 120% | MDA-MB-231 breast 102% | RXF 393 renal 106% | SF-268 CNS 104% | SF-539 CNS 94.6% | UACC-257 melanoma 163% | M14 melanoma 105% | HCT-15 colon 115%

O=C(N1CCC(CN=c2cc3n(-c4ccc(Cl)cc4)c4ccccc4nc-3cc2Nc2ccc(Cl)cc2)CC1)N1CC1
active: K-562 leukemia -66.5% | MALME-3M melanoma -72.5% | MDA-MB-231 breast -56.9% | RXF 393 renal -93.3% | SF-268 CNS -63.6% | SF-539 CNS -88% | UACC-257 melanoma -94.4% | M14 melanoma -73.8% | HCT-15 colon -36.8%

O=C(Nc1ccncc1)C(=O)c1cn(S(=O)(=O)c2cccc(F)c2)c2ccccc12
inactive: K-562 leukemia 23.9% | MALME-3M melanoma 58.2% | MDA-MB-231 breast 67.4% | RXF 393 renal 59.9% | SF-268 CNS 75.9% | SF-539 CNS 27.3% | UACC-257 melanoma 75.6% | M14 melanoma 26.8% | HCT-15 colon 25.3%

Clc1cccc(Cc2cn3cc(-c4ccccc4)nc3s2)c1
inactive: K-562 leukemia 21.1% | MALME-3M melanoma 85.5% | MDA-MB-231 breast 52.2% | RXF 393 renal 94% | SF-268 CNS 64.9% | SF-539 CNS 41.6% | UACC-257 melanoma 37.4% | HCT-15 colon 40.4%
active: M14 melanoma 6.04%

O=c1ccn(C2CCCO2)c(=O)[nH]1 (stereo not given)
inactive: K-562 leukemia 105% | MALME-3M melanoma 116% | MDA-MB-231 breast 107% | RXF 393 renal 111% | SF-268 CNS 104% | SF-539 CNS 91.6% | UACC-257 melanoma 90.9% | M14 melanoma 107% | HCT-15 colon 105%

CN(C)c1nc(N)nc(Cn2c(-c3nonc3N)nc3ccccc32)n1
inactive: K-562 leukemia 23.1% | MALME-3M melanoma 88% | MDA-MB-231 breast 76.7% | RXF 393 renal 89.6% | SF-268 CNS 101% | SF-539 CNS 86.5% | UACC-257 melanoma 93.3% | M14 melanoma 72.7% | HCT-15 colon 59.4%

COc1ccc(-c2oc3cc(O)c(OC)c(O)c3c(=O)c2OC)cc1O
active: K-562 leukemia 8.02% | RXF 393 renal 7.24% | SF-539 CNS -16% | M14 melanoma -24.8%
inactive: MALME-3M melanoma 38.9% | MDA-MB-231 breast 11.1% | SF-268 CNS 13.6% | UACC-257 melanoma 53.4% | HCT-15 colon 17.3%

NNC(=O)NO
inactive: K-562 leukemia 94.8% | MALME-3M melanoma 98.6% | MDA-MB-231 breast 122% | RXF 393 renal 115% | SF-268 CNS 104% | SF-539 CNS 104% | UACC-257 melanoma 112% | M14 melanoma 102% | HCT-15 colon 102%

CCOC(Cc1c(N)[nH]c(=S)[nH]c1=O)OCC
inactive: K-562 leukemia 98.5% | MALME-3M melanoma 99.5% | MDA-MB-231 breast 111% | RXF 393 renal 108% | SF-268 CNS 111% | SF-539 CNS 99.4% | UACC-257 melanoma 103% | M14 melanoma 105% | HCT-15 colon 106%

CC(C)(C)c1cc(O)c(O)c(C(C)(C)C)c1
active: K-562 leukemia 3.38%
inactive: MALME-3M melanoma 67% | MDA-MB-231 breast 61.1% | RXF 393 renal 65% | SF-268 CNS 53.2% | SF-539 CNS 40.6% | UACC-257 melanoma 80.5% | M14 melanoma 51.9% | HCT-15 colon 26.7%

Cc1cc(O)c2c(c1)C[C@H]1[C@@H]3CC[C@H]4CC(=O)CC[C@]4(C)[C@H]3CC(=O)[C@]21C
inactive: K-562 leukemia 53.3% | MALME-3M melanoma 92.8% | MDA-MB-231 breast 86% | RXF 393 renal 94.1% | SF-268 CNS 87.6% | SF-539 CNS 73.3% | UACC-257 melanoma 100% | M14 melanoma 80.9% | HCT-15 colon 45.3%

O=C1/C(=N/O)CCc2ccccc21
inactive: K-562 leukemia 19.4% | MALME-3M melanoma 91.7% | MDA-MB-231 breast 79.7% | RXF 393 renal 96.7% | SF-268 CNS 91% | SF-539 CNS 88.5% | UACC-257 melanoma 90.7% | M14 melanoma 104% | HCT-15 colon 102%

O=[P@@]1(c2ccccc2)O[C@H](COCc2ccccc2)[C@@H](OCc2ccccc2)[C@H](OCc2ccccc2)[C@H]1NCc1ccccc1
inactive: MDA-MB-231 breast 13.6% | RXF 393 renal 28.7% | SF-268 CNS 32.2% | SF-539 CNS 27.2% | UACC-257 melanoma 22.5% | M14 melanoma 15.2% | HCT-15 colon 15.9%
active: K-562 leukemia 6.58% | MALME-3M melanoma -7.61%

CCC(C)CC(C)C(=O)c1c(O)ccn(O)c1=O (stereo not given)
active: SF-539 CNS 5.81%
inactive: K-562 leukemia 18.2% | MALME-3M melanoma 42.1% | MDA-MB-231 breast 45.3% | RXF 393 renal 35.4% | SF-268 CNS 26.4% | UACC-257 melanoma 27.1% | M14 melanoma 15.5% | HCT-15 colon 25.3%

Cc1c(C(N)=O)sc2nc(SCC(=O)Nc3ccc(Cl)cc3)n(-c3ccccc3)c(=O)c12
inactive: K-562 leukemia 84.2% | MALME-3M melanoma 159% | MDA-MB-231 breast 93.1% | RXF 393 renal 95.8% | SF-268 CNS 101% | SF-539 CNS 110% | UACC-257 melanoma 104% | M14 melanoma 104% | HCT-15 colon 121%

c1ccc2c(c1)[nH]c1c2cc[n+]2cc3c(cc12)CCCC3
inactive: K-562 leukemia 16.9% | MDA-MB-231 breast 31.4% | RXF 393 renal 76.8% | SF-268 CNS 23% | SF-539 CNS 37.6% | UACC-257 melanoma 38.4% | M14 melanoma 19.7% | HCT-15 colon 96.9%
active: MALME-3M melanoma 3.13%

O=C(Nc1cccc(C(F)(F)F)c1)Nc1ccc(OCc2nnc(-c3ccc(Cl)cc3)o2)c(F)c1
inactive: K-562 leukemia 61% | MALME-3M melanoma 55.7% | MDA-MB-231 breast 58.8% | RXF 393 renal 58.2% | SF-268 CNS 83.3% | SF-539 CNS 82.2% | UACC-257 melanoma 62.8% | M14 melanoma 73.5% | HCT-15 colon 42.9%

Clc1ccc2nc(Cl)c3ccccc3c2c1
inactive: K-562 leukemia 88% | MALME-3M melanoma 67.2% | MDA-MB-231 breast 74.9% | RXF 393 renal 59.6% | SF-268 CNS 76.3% | SF-539 CNS 63.8% | UACC-257 melanoma 93.1% | M14 melanoma 99.9% | HCT-15 colon 91.4%

COC(=O)c1ccc2c(c1)nc(-c1ccc(O)c(OC)c1)n2-c1cc(C(C)(C)C)[nH]n1
inactive: K-562 leukemia 90.6% | MALME-3M melanoma 114% | MDA-MB-231 breast 97.7% | RXF 393 renal 131% | SF-268 CNS 104% | SF-539 CNS 105% | UACC-257 melanoma 101% | M14 melanoma 95.7% | HCT-15 colon 115%

C/C(=N/N=C(N)N)c1ccc(N)cc1
inactive: K-562 leukemia 94.6% | MALME-3M melanoma 115% | MDA-MB-231 breast 104% | RXF 393 renal 98.5% | SF-268 CNS 114% | SF-539 CNS 96.3% | UACC-257 melanoma 150% | M14 melanoma 95.9% | HCT-15 colon 115%

O=Cc1c[nH]c2ccc(NC(=O)OCc3ccccc3)cc12
inactive: K-562 leukemia 72.2% | MALME-3M melanoma 186% | MDA-MB-231 breast 88.4% | RXF 393 renal 96.6% | SF-268 CNS 102% | SF-539 CNS 110% | UACC-257 melanoma 85.6% | M14 melanoma 105% | HCT-15 colon 67.1%

Cc1cc(C(=O)O)c(C)cc1C(=O)O
inactive: K-562 leukemia 101% | MALME-3M melanoma 89.5% | MDA-MB-231 breast 114% | RXF 393 renal 116% | SF-268 CNS 115% | SF-539 CNS 113% | UACC-257 melanoma 104% | M14 melanoma 101% | HCT-15 colon 104%

COc1cc(/C=C2\CCC/C(=C\c3ccc(OCC4CO4)c(OC)c3)C2=O)ccc1OCC1CO1 (stereo not given)
active: K-562 leukemia -3.49% | RXF 393 renal 4.7% | SF-268 CNS 1.73% | M14 melanoma 2.79%
inactive: MALME-3M melanoma 26.2% | MDA-MB-231 breast 13.1% | SF-539 CNS 25.2% | UACC-257 melanoma 35.1% | HCT-15 colon 14.4%

COc1cccc(C2C(C#N)=C(N)Oc3cc(OC)ccc32)c1 (stereo not given)
active: K-562 leukemia -4.51% | MDA-MB-231 breast -15.4% | SF-539 CNS -13.3%
inactive: MALME-3M melanoma 36.6% | RXF 393 renal 26.9% | SF-268 CNS 18.3% | UACC-257 melanoma 59.2% | M14 melanoma 12.6% | HCT-15 colon 10.4%

Nc1nonc1-c1nc2ccccc2n1CC(=O)Nc1ccc2c(c1)COC2=O
inactive: K-562 leukemia 38.9% | MALME-3M melanoma 79.4% | MDA-MB-231 breast 82.1% | RXF 393 renal 93.7% | SF-268 CNS 90.3% | SF-539 CNS 86.5% | UACC-257 melanoma 90.1% | M14 melanoma 72.9% | HCT-15 colon 70.5%

CN(C(=O)c1ccccc1)N(C)C(=O)c1ccccc1
inactive: K-562 leukemia 107% | MALME-3M melanoma 94.4% | MDA-MB-231 breast 107% | RXF 393 renal 122% | SF-268 CNS 116% | SF-539 CNS 108% | UACC-257 melanoma 113% | M14 melanoma 99.2% | HCT-15 colon 111%

O=C(NCCCO)c1cc(Cl)ccc1O
active: MALME-3M melanoma 0.89%
inactive: K-562 leukemia 11.1% | MDA-MB-231 breast 28.2% | RXF 393 renal 40.7% | SF-268 CNS 28.4% | SF-539 CNS 45% | UACC-257 melanoma 16.4% | M14 melanoma 30.3% | HCT-15 colon 77.5%
